# This is one part of a sample in which hits are shown more often than they occur.
# GIRK2 activator = Activators of human GIRK2-containing channels; activation (% efficacy), % for hits at 75 µM; 34,000 tested, under 10 active; HEK293 GIRK2/NPY4 cells, thallium flux fluorescence;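 active means primary screen hit, no activity in plain HEK293 cells, and in GIRK2-only cells above 5% efficacy rising with concentration; inactive means the rest, including fluorescent compounds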;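 further: efficacy is normalized control-subtracted fluorescence 15 s after thallium addition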
# GluA2 TARP mod = modulates AMPAR-stargazin complexes | hit rate 3.5% among 40,000 | HEK293 GluA2+stargazin, membrane potential dye (FDSS), glutamate EC50; hits were called plate by plate, in both directions | calls only at 30 µM | AID 1259245;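 active means any of four per-well response measures lying three or more SD from its plate-wide compound average, in either direction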
# Target sequence (O88602 whole entry, looked up): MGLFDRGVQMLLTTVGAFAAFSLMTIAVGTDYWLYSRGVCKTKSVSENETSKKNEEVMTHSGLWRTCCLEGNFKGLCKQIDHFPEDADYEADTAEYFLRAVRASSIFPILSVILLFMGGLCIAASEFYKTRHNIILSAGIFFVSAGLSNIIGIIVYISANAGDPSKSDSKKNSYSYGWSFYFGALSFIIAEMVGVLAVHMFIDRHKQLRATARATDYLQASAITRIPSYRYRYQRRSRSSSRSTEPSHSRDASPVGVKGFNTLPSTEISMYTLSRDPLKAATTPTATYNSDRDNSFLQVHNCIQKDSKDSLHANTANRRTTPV
# Target sequence (P19491 whole entry, looked up): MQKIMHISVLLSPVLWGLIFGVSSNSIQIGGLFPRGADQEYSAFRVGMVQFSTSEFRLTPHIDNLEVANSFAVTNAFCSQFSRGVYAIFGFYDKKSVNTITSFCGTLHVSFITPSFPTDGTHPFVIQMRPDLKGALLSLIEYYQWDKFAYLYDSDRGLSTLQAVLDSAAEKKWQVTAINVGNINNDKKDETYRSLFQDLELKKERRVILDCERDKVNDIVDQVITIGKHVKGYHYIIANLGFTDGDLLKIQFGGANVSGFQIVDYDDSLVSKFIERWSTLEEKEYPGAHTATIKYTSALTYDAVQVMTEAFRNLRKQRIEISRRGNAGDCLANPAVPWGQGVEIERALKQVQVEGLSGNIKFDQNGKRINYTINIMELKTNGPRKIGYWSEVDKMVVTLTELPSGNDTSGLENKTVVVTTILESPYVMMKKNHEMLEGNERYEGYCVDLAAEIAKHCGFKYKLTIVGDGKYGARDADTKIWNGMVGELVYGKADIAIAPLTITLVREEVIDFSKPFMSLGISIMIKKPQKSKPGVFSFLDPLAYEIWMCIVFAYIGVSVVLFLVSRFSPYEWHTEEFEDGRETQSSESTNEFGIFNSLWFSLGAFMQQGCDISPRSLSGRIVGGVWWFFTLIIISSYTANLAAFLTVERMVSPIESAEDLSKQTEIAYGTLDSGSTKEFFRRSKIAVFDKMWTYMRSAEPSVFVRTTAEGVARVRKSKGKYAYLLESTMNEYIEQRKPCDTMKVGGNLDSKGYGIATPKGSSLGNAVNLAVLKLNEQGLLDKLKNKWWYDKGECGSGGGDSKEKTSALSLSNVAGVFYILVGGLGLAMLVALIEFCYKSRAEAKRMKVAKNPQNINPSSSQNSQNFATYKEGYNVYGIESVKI
# An asterisk follows results filed as active; i = inactive; . = no result shown; + = active, no number; ! = a repeat was not active.
SMILES,GIRK2 activator,GluA2 TARP mod
COc1ccc(NC(=O)CC2SC(=O)N(CC(=O)c3ccccc3)C2=O)cc1 (configuration not stated),i,i
O=C(Nc1sc2ccccc2c(=O)c1-c1ccc(Br)cc1)c1ccco1,i,i
COc1ccc(-c2ccc(N3CCC(C(=O)NCCc4c[nH]c5ccccc45)CC3)nn2)cc1,i,+
CCOC(=O)Nc1nc(CC(=O)Nc2cc(C)ccc2OC)cs1,i,.
COc1ccc(S(=O)(=O)NC(C)C)c(C)c1C,.,i
CCOc1ccc(C(=O)Nn2cnc3c(cnn3-c3ccccc3)c2=O)cc1OCC,.,i
O=C(OCN1C(=O)c2ccccc2C1=O)C1CCCCC1,.,i
Cn1ccc(C(=O)N(CCN2CCOCC2)c2nc3ccccc3s2)n1,i,+
O=C(NCCc1ccccc1)NCC1CCN(C(=O)COc2ccccc2)CC1,i,i
CCOc1ccccc1C(=O)N1CCN(c2ncnc3c2nnn3-c2ccc(F)cc2)CC1,i,i
CCOc1ccc(NC(=O)C23CC4CCC(CC(C4)C2)C3)cc1,.,+
O=C(Cc1cc(-c2cccs2)on1)N1CCCCC1,i,i
COc1ccc(Cl)cc1C(=O)Nc1ccc(N2CCCCC2=O)cc1,i,i
CCC(C(=O)N1CCN(c2ccc(-c3ccccn3)nn2)CC1)c1ccccc1 (configuration not stated),i,i
CCC(C(=O)N1CCN(c2ccc(-c3ccc4c(c3)OCO4)nn2)CC1)c1ccccc1 (configuration not stated),i,i
CC(O)CNc1nc2c(c(=O)[nH]c(=O)n2C)n1CC(O)COc1ccc(Cl)cc1 (configuration not stated),.,i
CCc1ccc(S(=O)(=O)c2cnc(SCC(=O)NCc3ccccc3)[nH]c2=O)cc1,i,i
COc1cccc(/C=C2/SC(=S)N(c3ccc4c(c3)OCO4)C2=O)c1OC,.,+
COC(=O)c1c(NC(=O)c2ccno2)sc2c1CCN(Cc1ccccc1)C2,i,.
Cc1cccc2sc(NC(=O)Cc3csc(Nc4ccc(Cl)cn4)n3)nc12,i,i
O=C(Nc1ccc2c(c1)CN(C(=O)C1CC1)CC2)c1ccc2nsnc2c1,i,+
Cc1cc(=O)n(CC(=O)N2CCC(Cc3ccccc3)CC2)cn1,i,i
COc1ccccc1-c1c(C)nn2c(Nc3ccc(NC(C)=O)cc3)cc(C)nc12,i,i
COc1ccc(-c2ccc(C)c(NC(=O)c3ccccc3OC)c2)nn1,i,+
O=C(Nc1ccc(Cl)cc1F)C1c2ccccc2Oc2ccccc21,.,i
SMILES,GIRK2 activator,GluA2 TARP mod
O=C(NCCN1CCN(c2ccccn2)CC1)c1cccc(Br)c1,i,i
CSc1ccccc1NC(=O)C(=O)NCC1CCN(C)CC1,i,i
CCCCCNC(=O)c1c(C(F)(F)F)nn(C2CCCN(C)C2)c1C (configuration not stated),i,i
O=C(NCCn1ncc2c(N3CCCC3)ncnc21)c1ccc(=O)oc1,.,+
Cc1ccc(C(CNC(=O)c2ccccc2C)N2CCOCC2)cc1 (configuration not stated),i,+
CC(=O)N1CCc2c(sc(NC(=O)c3cc(C)n(C)n3)c2-c2nc3ccccc3s2)C1,i,+
COc1ccc(CC(=O)Nc2ccc(CC(=O)N3CCCC3)cc2)cc1,i,i
COC(=O)c1ccccc1N=Nc1c(N)[nH]n(-c2ccccc2)c1=O,.,+
COc1ccc(OC)c(-c2ccc(=O)n(Cc3ccccc3)n2)c1,i,i
COc1cccc(C(=O)Nc2nnc(-c3ccc(C)c(C)c3)o2)c1,i,i
CSc1cccc(NC(=O)C(=O)NCC2CCN(C(=O)c3ccncc3)CC2)c1,i,i
CCCn1c(NCC(C)C)nc2c1c(=O)n(C)c(=O)n2C,i,i
CCOc1ccc2ccccc2c1C(=O)NCC(O)c1ccc(C(F)(F)F)cc1 (configuration not stated),i,.
CCOC(=O)c1c(NC(=O)c2ccnn2C)sc2c1CCCC2,i,.
COc1ccc(-c2cc(OCC(=O)Nc3ccc(OC)cc3OC)c3ccccc3n2)cc1,i,i
CC1CN(CC(O)COC2CC3CCC2(C)C3(C)C)CC(C)O1 (configuration not stated),i,i
Cc1cc(C(=O)Nc2ccccc2S(C)(=O)=O)on1,i,i
C=C(C)CN1CCN(c2cc(C)nc3c4c(C)cc(C)nc4nn23)CC1,i,+
CCCOc1ccc(S(=O)(=O)Nc2ccc3c(c2)NC(=O)C(C)(C)CO3)cc1,.,+
COc1cc(/C=C2\SC(=S)N(c3ccccc3Br)C2=O)ccc1O,.,+
C=CCN1CC(c2nc3ccccc3n2C(C)c2ccccc2)CC1=O (configuration not stated),.,+
COc1ccc(OC)c(C(=O)/C=C/c2ccccc2Cl)c1,.,+
COc1ccc(S(=O)(=O)CC(=O)Nc2cccc(Br)c2)cc1,i,+
CCNc1nc2c(c(=O)n(C)c(=O)n2C)n1CCCOc1ccccc1,i,i
Cc1ccc(C)c(Sc2cc(N3CCC(C(=O)NCC(C)C)CC3)ncn2)c1,i,i
SMILES,GIRK2 activator,GluA2 TARP mod
Cc1ccc(-c2nn(CCC(=O)N3CCN(Cc4ccccc4)CC3)c(=O)c3ccccc23)cc1,.,i
Cc1cc(C)c(S(=O)(=O)NC(C)C)cc1N(C)S(=O)(=O)c1ccccc1,.,+
O=C(Nc1ccc(F)cc1)N1CCC(CNC(=O)C2(c3ccc(Cl)cc3)CCCC2)CC1,.,i
COc1ccc(CCC(=O)NCC(O)c2ccc(C(F)(F)F)cc2)cc1 (configuration not stated),i,.
COc1ccc(OC)c(Nc2nc(CC(=O)NCCC3=CCCCC3)cs2)c1,i,i
CCOc1ccc(-n2nnnc2SC(C)C(=O)Nc2ccccc2C(=O)OC)cc1 (configuration not stated),.,+
Cc1cc(C)c(C(=O)NCCc2ccccc2)c(C)c1,i,+!
COC(=O)NCC(O)Cc1ccccc1 (configuration not stated),i,i
Cc1cccc(NC(=O)CN2C(=O)c3ccccc3S2(=O)=O)c1C,i,i
O=C(Cn1nc(-c2ccco2)c2sc(N3CCCCC3)nc2c1=O)c1ccc2c(c1)CCCC2,i,i
O=S(=O)(Cc1ccccc1Cl)NCC1CCN(S(=O)(=O)C2CC2)CC1,i,i
CCOc1ccccc1NC(=O)c1nnn(-c2ccc(C(C)C)cc2)c1C,.,i
Cc1ccc(C)c(N2CCN(c3ccc(S(=O)(=O)c4ccccc4)nn3)CC2)c1,i,+
Cc1ccc(Cl)c2sc(N3CCN(C(=O)C4CCCN4S(C)(=O)=O)CC3)nc12 (configuration not stated),i,.
Cn1c(=O)c2c(NCCc3ccc(S(N)(=O)=O)cc3)ccnc2n(C)c1=O,i,+
O=C1CCS(=O)(=O)N1c1ccc(S(=O)(=O)NCCc2cccs2)cc1,i,+

# Bioassay records deposited in PubChem BioAssay by several laboratories.
